The list shows a part of the results. Activity calls are given as the source filed them.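 Rule for the calls: active = fluorescence interference ratio at or above 1.2, signal boosting, or at or below 0.8, signal quenching; inactive = ratio between 0.8 and 1.2.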
Assay: signal quenchers or enhancers, Cy5-oligo/SSB – biochemical, E. coli SSB, selected ChemBridge compounds, artefact control for HCV NS3 helicase inhibitor project (AID 720487);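 note: ratio of compound well signal to mean negative control signal so 1 means no effect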
Conditions: Cy5-dT15/E. coli SSB fluorescence interference; at 100 µM; actives lie on both sides

Fluorescence interference ratio, active:
CCN(CC)c1ccc(NC(=O)/C(=C\c2ccccc2)NC(C)=O)cc1 1.22

Fluorescence interference ratio, inactive:
N#Cc1c(N)nc2sc(C(=O)Nc3ccccc3)c(N)c2c1-c1ccco1 1.02
COc1cc(/C(O)=C(\C#N)c2nc3ccccc3n2C)cc(OC)c1OC 0.913
CCN(CC)c1ccc(C=C2C(=O)N(C)C(=O)N(C)C2=O)c(O)c1 1.15
O=c1c2c(nc3cc(-c4cccc(F)c4)[nH]n13)CCS2 0.862
CC(C)(C)N1C(=O)NC(=O)C(=Cc2cccs2)C1=O 0.954
Cc1ccc(C(=O)NCCNc2ccc([N+](=O)[O-])cc2)cc1 0.915
O=C1NC(=O)C(=Cc2cc([N+](=O)[O-])cc(Br)c2O)C(=O)N1 0.896
C=CCN1C(=O)/C(=C\c2cc(OC)c(O)c([N+](=O)[O-])c2)C(=O)NC1=S 0.902
CCOc1ccc(C=C2C(=O)NC(=O)NC2=O)cc1Cl 0.963
O=C(NC(=S)Nc1ccc(-c2nc3cc(Cl)ccc3o2)cc1)c1ccco1 0.991
COc1ccc(N2C(=O)C=CC2=O)c([N+](=O)[O-])c1 1
COc1ccc(C(=O)Oc2ccc3oc(=O)cc(C)c3c2)cc1OC 0.977
Cc1ccc(C(=O)C[n+]2cc(-c3ccccc3)n3c2CCCCC3)cc1 1.01
COc1cc(C=C2C(=O)NC(=O)NC2=O)ccc1OCCOc1ccc([N+](=O)[O-])cc1 0.897

— PubChem BioAssay AID720487 (Milwaukee Institute for Drug Discovery, 2013)
